# Source: PubChem (National Center for Advancing Translational Sciences (NCATS))
# D3 antag: qHTS of D3 Dopamine Receptor Antagonist: qHTS | actives 2.5% (n = 360,000) | D(3) dopamine receptor (Homo sapiens), P35462 | max response, negative = inhibition, % | D3R cells, DiscoveRx beta-arrestin luminescence, antagonist mode; stronger effect = lower value; in the data active means max response below about -50%; further: on the % scale 0 is the no-effect control and ±100 the full control effect
#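 Cells expressing the human receptor were seeded at 1500 cells/well, incubated overnight at 37 degrees C in 5% CO2, then exposed to library compounds with dopamine controls for 90 minutes at 37 degrees C before luminescent detection.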
# D3 ag: qHTS of D3 Dopamine Receptor Agonist: qHTS | D3R DiscoveRx beta-arrestin cells, luminescence, 90 min | max activation, % | actives 0.58% (n = 410,000) | AID 652048, 2013 | D(3) dopamine receptor (Homo sapiens), P35462; in the data active means max activation above about 30%; further: 0% is about no effect
#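 Agonist mode: compounds and dopamine controls were applied to plated cells for 90 min at 37 degrees C after an overnight attachment at 1500 cells/well. Luminescent read-out followed 30 - 60 minutes at room temperature with DiscoveRx detection reagent.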
# D1 potentiator: Potentiators of Human D1 Dopamine Receptor: qHTS; potentiation, % at 10 µM; D(1A) dopamine receptor (Homo sapiens), P21728; HEK293 TREx D1 cells, calcium flux, dopamine EC20 potentiation; actives 0.036% (n = 360,000); in the data active means potentiation above about 30%; further: 0% is about no effect
# Target sequence (P21728 whole entry, looked up): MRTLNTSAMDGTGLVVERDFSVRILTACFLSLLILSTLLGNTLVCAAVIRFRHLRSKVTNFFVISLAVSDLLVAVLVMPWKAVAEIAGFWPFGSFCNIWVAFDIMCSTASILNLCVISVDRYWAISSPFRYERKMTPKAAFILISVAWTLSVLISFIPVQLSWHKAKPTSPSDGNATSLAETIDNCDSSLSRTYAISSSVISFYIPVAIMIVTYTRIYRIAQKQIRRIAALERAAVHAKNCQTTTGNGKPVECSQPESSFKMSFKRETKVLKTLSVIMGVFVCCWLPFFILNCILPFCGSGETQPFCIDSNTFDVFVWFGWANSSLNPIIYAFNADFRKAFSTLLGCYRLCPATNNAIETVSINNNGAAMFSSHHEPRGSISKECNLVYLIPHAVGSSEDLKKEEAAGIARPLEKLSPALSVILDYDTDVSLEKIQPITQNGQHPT
# D1 antagonist: Antagonist of Human D 1 Dopamine Receptor: qHTS | actives 3.2% (n = 360,000) | D(1A) dopamine receptor (Homo sapiens), P21728 | activity change, negative = inhibition, % at 10 µM | HEK293 TREx D1 cells, calcium flux, dopamine EC80; stronger effect = lower value; in the data active means activity change below about -30%; further: on the % scale 0 is the no-effect control and ±100 the full control effect
#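 Tetracycline-induced HEK293 T-REx cells with force-coupled D1 receptor were loaded with a no-wash calcium dye. Compound was added after a 10 s baseline and read kinetically for 180 s; EC80 dopamine was then added and calcium flux followed another 180 s.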
# D1 ag: Allosteric Agonists of the Human D1 Dopamine Receptor: qHTS. HEK293 T-REx D1 cells, calcium flux, agonist mode. activation, % at 2 µM. actives 1% (n = 360,000). AID 504660, 2011; in the data active means activation above about 30%; further: 0% is about no effect
#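 Inducible HEK293 T-REx D1 cells, force-coupled to calcium signalling, were plated at 4000 cells/well with tetracycline and held overnight at 30 C. After no-wash calcium dye loading, compound-evoked calcium rise over 180 s flagged agonists.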
# Numbers without * were called inactive; ? = inconclusive; / = no result shown. An excerpt weighted towards active compounds, which were near 6% of everything screened.
SMILES,D3 antag,D3 ag,D1 potentiator,D1 antagonist,D1 ag
COc1ccc(C(C)(C)C)cc1NC(=O)c1cc(S(=O)(=O)N(C)C)ccc1N1CCCC1,-9,-7,-9,-51*,4
Cc1ccc(NS(=O)(=O)c2ccc3nc(-c4ccccc4)[nH]c3c2)c(Cl)c1,/,8,-5,-17,15
COc1ccccc1CCC(=O)OCC(=O)Nc1ccc(C)c(S(=O)(=O)N2CCCCC2)c1,9,4,-7,-33*,4
Cc1ccc(CN(C(=O)c2ccc(OCC(C)C)cc2)c2ccccn2)o1,/,4,-1,-5,18
CCc1nnc(NS(=O)(=O)c2ccc(Nc3ccc([N+](=O)[O-])c4nonc34)cc2)s1,-63*,-11,-12,13,11
Cc1cccc(Cn2c(NCCO)nc3c2c(=O)n(C)c(=O)n3C)c1,15,6,-1,1,1
CCN(CC)C(=O)C1CCN(Cc2cccc(OCc3ccccc3)c2)CC1,-61*,1,6,10,0
CCOCCCN(C)C1CCN(C(=O)c2oc3ccccc3c2NC(=O)Cc2ccc(F)cc2)CC1,-71*,-18,-5,1,0
O=C(CSc1ccc(-c2cccnc2)nn1)Nc1ccc(F)cc1,-63*,-4,-1,11,7
CN(C)CCCN(C(=O)c1ccc(Br)s1)c1nc2ccc(F)cc2s1,/,-19,-3,5,10
COc1ccc(Cl)cc1NC(=O)CSc1nnc2[nH]c(=O)cc(-c3ccccc3)n12,/,11,1,/,-2
CC(C)(C)OC(=O)N1CCC(c2c(C(=O)N3CCOCC3)cnn2-c2cccc(F)c2)CC1,/,74*,-7,6,2
COc1cccc(N2CC(NC(=O)Cc3cccs3)CC2=O)c1 (configuration not stated),/,1,-1,/,-3
CN(c1ccc(OCC(=O)Nc2nc(-c3ccccc3)cs2)cc1)S(=O)(=O)c1ccc(F)cc1,18,-11,-3,-19,4
CCOC(=O)/C(=C/c1ccc(OC(=O)c2ccccc2)cc1)C(C)=O,17,1,-13,0,-1
COc1ccc(CN2CCC(CNS(=O)(=O)c3cccc(C(F)(F)F)c3)CC2)cc1,?,-20,-6,-12,35*
CN(C)c1ccc(CN2CCC(C(=O)NC(c3ccc(F)cc3)c3ccc4ccccc4n3)CC2)cc1 (configuration not stated),-82*,-23,/,/,/
Oc1ccc2ccccc2c1/C=N/Nc1nnc(-c2ncc[nH]2)c2ccccc12,60,11,-4,18,36*
O=C(NCc1ccc2c(c1)CCN2C(=O)c1ccncc1)c1ccccc1Br,/,1,-4,-31*,9
COc1ccc(CNC(=O)COc2ccc(S(=O)(=O)N3CCCCC3)cc2)cc1,-9,7,-2,-6,6
COc1ccc(Sc2ccc(-c3nc4cnccn4c3NC3CCCCC3)cc2OC)cc1,49,46*,/,/,/
CCOC(=O)c1ccccc1NC(=O)c1nn(-c2ccc(C)cc2)c(=O)n(C)c1=O,/,-16,-1,9,5
COc1cccc(-n2cc(CNCc3cn(C)nc3-c3ccccc3F)cn2)c1,7,67*,-3,-9,6
c1cnc(N2CCN(c3ncnc4c3oc3ccccc34)CC2)nc1,/,/,-2,-1,4
O=C(CCS(=O)(=O)c1cc2c3c(c1)CCN3C(=O)CC2)NCc1ccc(F)cc1,/,2,-1,3,1
Cc1ccc(Cn2ncc(Cl)c(Cl)c2=O)cc1,?,-10,-2,-18,0
COc1ccc(CCC(=O)NCCS(=O)(=O)N2CCN(c3ccccc3OC)CC2)cc1,39,3,1,-33*,19
Cn1c(=O)c2cc(NC(=O)CC(C)(C)C)ccc2n1-c1ccccc1F,0,-7,/,/,/
Cc1cc(SCC(=O)OCC(=O)NCc2ccc3c(c2)OCO3)c(C)cc1Br,19,1,-2,-38*,14
